# Compounds with a hit are over-represented: about 2.6% of the library has one in this group of screens.
# Casp7 inh = allosteric or competitive inhibitors of human caspase-7 | P55210 | recombinant caspase-7, Ac-DEVD-AFC fluorescence rate | Potency, µM (top dose mostly 57.5 µM), without a hit: top-dose activity change, negative = inhibition, hits mostly inhibitors | 0.02% of 75,000 active | AID 889; active means well fitted inhibition curve with a large enough effect in the main read-out, with a control signal flat, not every such curve was filed as active; inconclusive means small, poorly fitted or top-dose-only effect, or a change in a side signal; further: % of control where 0% means no effect
# Casp1 inh = caspase-1 (human) inhibition, allosteric or competitive; Caspase-1 enzyme, Ac-WEHD-AFC fluorogenic rate; P29466; Potency, µM (top dose mostly 57.5 µM), for the others: at the highest dose activity change, negative = inhibition, most hits filed as inhibitors; 0.03% of 75,000 active;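 further: plate controls were vehicle for no effect and no substrate for full effect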
# HEK293 cAMP ctrl = raises cAMP in parental HEK293 cells, TSHR agonist counter-screen | parental HEK293 CNG cAMP sensor, membrane potential fluorescence | Potency, µM (doses to about 57.1 µM), without a hit: at the top dose activation, usual class: activators | 2.5% of 73,000 active | AID 938; further: % of control where 0% means no effect; nearly all actives have a fitted effect of over 55% in size
#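 Counterscreen for endogenous-receptor signalling: CNG-channel HEK 293 cells report cAMP rise by membrane depolarization. After 60 min dye equilibration with 100 uM RO 20-1724, compounds incubated 30 min before bottom-read fluorescence at 590 nm.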
# TSHR agonist = activates the human thyroid stimulating hormone receptor. HEK293-CNG-TSHR cells (CNG channel as cAMP sensor), membrane potential dye, cAMP. P16473. Potency, µM (doses to about 57.1 µM), without a hit: at the highest dose activation, hits mostly activators. AID 926. 0.48% of 73,000 active; active means well fitted activation curve with a large enough effect in the main read-out, with a control signal flat, not every such curve was filed as active; inconclusive means small, poorly fitted or top-dose-only effect, or a change in a side signal; inactive means no such curve, though single readings can be large or run the other way; % of control where 0% means no effect;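 further: the control signal comes from parental cells without the receptor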
#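 HEK 293 cells stably expressing TSHR and a modified CNG channel, with CNG-only parental cells as counterscreen, were preloaded 60 min at room temperature with membrane potential dye containing 100 uM RO 20-1724. Compound exposure was 30 min, and depolarization was read as fluorescence at 590 nm.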
# * hit, by the source's call; ? = inconclusive; nt = no result given; ! = a repeat was not active; [ ] = remark or other dose. Unless noted, the call rests on the fitted dose curve; in most records, active means well fitted curve in the direction sought with a large enough effect; inconclusive means small, poorly fitted or top-dose-only effect, or another doubt; inactive means no such curve, though single readings can be large; an effect the other way counts as inactive or inconclusive. Potency means the concentration at half of the fitted maximal effect.
SMILES,Casp7 inh,Casp1 inh,HEK293 cAMP ctrl,TSHR agonist
C=C[C@@]1(C)CC(=O)[C@@]2(O)[C@@]3(C)[C@@H](O)CCC(C)(C)[C@@H]3[C@H](O)[C@H](OC(C)=O)[C@@]2(C)O1,-2%,2%,0.079µM*,?
Cc1ccc(-[n+]2cc(=O)o[nH]2)cc1,0%[11.5 µM],-3%[11.5 µM],0%[11.4 µM],-2%[11.4 µM]
CCC(=O)Nc1nonc1-c1nc2ccccc2n1CC(C)C,-12%,-1%,25µM*,?
COc1ccc(COC(=O)N/N=C2/C[C@@H](O)[C@@H](O)[C@@H]3[C@@H]4C(=O)N(Cc5ccccc5)C(=O)[C@H]4CC[C@@H]23)cc1,0%[11.5 µM],-1%[11.5 µM],-1%[11.4 µM],-3%[11.4 µM]
Nc1ncnc2nc(N3CCN(CCO)CC3)[nH]c12,5%[11.5 µM],-3%[11.5 µM],?,?
Cc1ccccc1-n1nnnc1SCc1csc(-c2ccccc2)n1,-5%,-2%,3.2µM*,?
Cc1nn(Cc2ccccc2Cl)c2sc(C(=O)NCCCn3ccnc3)cc12,3%,0%,12%,6%
CSc1nnc2c(n1)OC(c1cccn1C)N(C(C)=O)c1ccccc1-2 (stereo not given),1%,0%,16µM*,?
S=C(Nc1ccc2cn[nH]c2c1)Nc1ccc2cn[nH]c2c1,0%[11.5 µM],-1%[11.5 µM],-2%[11.4 µM],12%[11.4 µM]
CC1CCc2sc3c(c2C1)c1ncnn1c(=O)n3CC(=O)c1ccc(Br)cc1 (stereo not given),-2%,-1%,16µM*,?
O=C1c2oc3ccc(Br)cc3c(=O)c2C(c2cccnc2)N1Cc1ccco1 (stereo not given),-3%,0%,3%,nt
O=C(CSCc1cnn(-c2ccccc2)c1-n1cccc1)NCc1ccc2c(c1)OCO2,-3%,-2%,32µM*,?
CCN(C1CCCCC1)S(=O)(=O)c1cn(C)c(=O)n(C)c1=O,-13%,-7%,3.2µM*,?
CCn1c(SCC(=O)Nc2cccc(NC(C)=O)c2)nnc1C(C)C,-1%,-1%,6%,0%
CCOC(=O)c1cc(NC(=O)NCc2ccco2)c(C)nc1C,-1%,1%,-7%[2.29 µM],10µM*
O=C(NCCc1c[nH]c2ccccc12)C(F)(F)C(F)F,-1%,-1%,-4%,0%
Cc1cccc(NC(=O)CSc2nnc(-c3ccccc3)n2N)c1,-4%,0%,-12%,7%
Cc1ccc(-n2nc(C(=O)NCc3ccco3)c3c4ccccc4n(C)c3c2=O)cc1,6%,4%,4µM*,?
O=C1Cc2ccccc2C(=O)N1CCc1ccccc1,6.3µM*,5µM*,9%,0%
CCOC(=O)c1ccc(N2C(=O)c3n[nH]c(C)c3C2c2ccccc2)cc1 (stereo not given),2%,0%,32µM*,?
O=C(c1noc2c1CCc1ccccc1-2)N1CCOCC1,0%,-1%,-1%,-7%
O=C(COc1ccccc1)N(Cc1ccco1)c1ccc(O)cc1,-1%,0%,22%,20µM*
COc1ccc(CNc2ccnc(-c3ccc(C(=O)N(C)C)cc3)n2)c(OC)c1,-4%,-2%,0.79µM*,?
CC(C)(C)N1C(=O)[C@H]2[C@H]3[C@H](O)[C@H](O)C/C(=N/OCc4ccccc4)[C@@H]3CC[C@@H]2C1=O,4%[11.5 µM],2%[11.5 µM],2%[11.4 µM],-1%[11.4 µM]
CC(C)Oc1ccc(CSc2nnc3n(C)c(=O)c4c5c(sc4n23)CCCC5)cc1,-2%,1%,16µM*,?
SMILES,Casp7 inh,Casp1 inh,HEK293 cAMP ctrl,TSHR agonist
CCn1c(SCC(=O)NCc2ccco2)nc2cccnc21,6%,0%,5%,-3%
Cc1ccc(C)c2[nH]c(=O)c(CN(CC3CCCO3)C(=O)NC3CCCCC3)cc12 (stereo not given),0%,-1%,4µM*,?
Cc1cc(-c2ccc(N=Nc3cc(S(=O)(=O)O)c4ccccc4c3N)c(C)c2)ccc1N=Nc1cc(S(=O)(=O)O)c2ccccc2c1N,0%,-6%,-37%,?
O=C(O)c1cc(=O)[nH]c(=S)[nH]1,0%[11.5 µM],-3%[11.5 µM],-4%[11.4 µM],2%[11.4 µM]
Cc1ccc(OCC(=O)N2CCCCC2)c(Br)c1,-2%,-3%,?,?
Cc1ccc2oc(C(=O)NCc3ccc4c(c3)OCO4)c(C)c2c1,1%,-3%,?,?
O=c1cc(-c2ccccc2)oc2c1ccc1ccccc12,-3%,0%,32µM*,?
COC(=O)[C@@]1(Cc2ccccc2)[C@H]2c3cc(C(=O)N4CCCC4)n(Cc4ccc(S(C)(=O)=O)cc4)c3C[C@H]2CN1C(=O)c1ccccc1,-9%,-6%,7.9µM*,?
COCCCN1C(=O)c2[nH]nc(-c3ccccc3O)c2C1c1cccc(Cl)c1 (stereo not given),-2%,-3%,22%,11%
COc1ccc(CNc2cc(-c3ccccc3Cl)ncn2)c(OC)c1,-11%,-4%,20µM*,?
CC(Cc1ccccc1)C(=O)NCCc1c[nH]c2ccccc12 (stereo not given),-4%,-3%,13µM*,?
Nc1ncnc2c1ncn2CCCCC(=O)O,1%[11.5 µM],3%[11.5 µM],6%[11.4 µM],-5%[11.4 µM]
COc1ccc(OC)c(/C=c2\sc3nc(-c4cccs4)nn3c2=O)c1,4%,-3%,2%,-7%
CC(C)=CCC/C(C)=C/COc1c2ccoc2cc2oc(=O)ccc12,nt,nt,13µM*,?
c1cncc(CNc2ncncc2-c2ccoc2)c1,-13%,-8%,9%,4%
O=C(Nc1cnccn1)c1ccncc1,-1%,0%,14%,21%
O=C(c1ccco1)N1CCC2(CC1)CCN(c1cccc(-c3ccccc3)c1)CC2,-6%,-1%,20%,11%
Cc1cccn2cc(CCNC(=O)c3ccc(Br)o3)nc12,-7%,-2%,32µM*,?
Nc1ncnc2c1ncn2[C@H]1O[C@@H](CO)[C@@H](O)[C@H]1N,1%[11.5 µM],1%[11.5 µM],2%[11.4 µM],-1%[11.4 µM]
CC(C)C(=O)N[C@@H]1CCCN1C(=O)/C=C\c1ccccc1,1%[11.5 µM],-1%[11.5 µM],1%[11.4 µM],-5%[11.4 µM]
Cc1ccc(S(=O)(=O)N[C@H]2COC(=O)[C@@H](C)COC(=O)[C@H](C)NC(=O)C/C=C\[C@H]2C)cc1,1%[11.5 µM],-3%[11.5 µM],0%[11.4 µM],8%[11.4 µM]
CC(C)Sc1nc2c(c(=O)n(C)c(=O)n2C)n1Cc1ccc(Cl)cc1,0%,-1%,7.9µM*,?
C=CCn1c(SCc2ccc(OC)cc2)nnc1-c1cccnc1,2%,-2%,19%,29%
CN[C@H](CC(=O)O)C(=O)O,2%,2%,0%,0.79µM*!
COc1ccc(O)c(/C=c2/sc3nc4cc(C)c(C)cc4n3c2=O)c1,-17%,?,32µM*,?
SMILES,Casp7 inh,Casp1 inh,HEK293 cAMP ctrl,TSHR agonist
Cc1cc(C)cc(OCC(=O)Nc2cccc(-c3nnc(-c4ccco4)o3)c2)c1,0%,-4%,25µM*,?
COc1ccccc1-c1cc(C(F)(F)F)nc(N2CCOCC2)n1,-1%,1%,20µM*,?
COc1ccccc1CNc1ncncc1-c1ccccc1CN(C)C,0%,1%,16%,9%
C=Cc1ccccc1Cl,1%,-6%,13%,3%
CCC(CC)C(=O)NCc1ccc2c(c1)cc(C)n2C,-3%,-2%,6.3µM*,?
COc1ccc(-c2noc(C3CCCN(C(=O)c4ccccc4OC)C3)n2)cc1OC (stereo not given),-2%,-1%,?,?
COCCn1c(=S)[nH]c2cc(C(=O)N3CCN(Cc4ccc5c(c4)OCO5)CC3)ccc2c1=O,-7%,-1%,27%,16%

# Source: PubChem (National Center for Advancing Translational Sciences (NCATS))
